We go through nine molecules from PubChem BioAssay (NCI).

Test systems include BT-549 breast; MDA-MB-435 melanoma; MCF7 breast; HCT-116 colon; KM12 colon; HCC-2998 colon.
What all share (assay): NCI-60 one-dose screen, 48 h (100 = growth as untreated, 0 = no growth, -100 = all killed)
The subject of the next assay is SW-620 colon. As to conditions: 10 µM unless noted.
The subject of the next assay is T-47D breast. As to conditions: 10 µM unless noted.

“And” between values parts separate entries of the source, which are not always exact repeats. Equal values may be shown once. About 83,000 compounds went through this panel and 20% of them were active in at least one assay; those are over-represented in the sample as a whole.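 Percent growth is the endpoint: 0 to 100 indicates growth inhibition (40 means 60% inhibition), 0 means no net growth, and negative values indicate cell death.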 The source made the active and inactive calls. How the source made its calls: active means growth percent below 10; inactive means the rest.

In the case of `COC(=O)/C=C/c1cc(O)c2c(c1)C(C(=O)OC)C(c1ccc(O)c(O)c1)O2` (stereo not given), the growth in the assay on BT-549 breast (10 µM unless noted) was -2.3% (active) and -1.89% (active); with MDA-MB-435 melanoma (10 µM unless noted), -37.6% (active) and -26% (active); in the assay on SW-620 colon, 19.4% (inactive) and 29.6% (inactive); with MCF7 breast (10 µM unless noted), 15.1% (inactive) and 13.7% (inactive); with HCT-116 colon (10 µM unless noted) it was 8.03% (active) and 7.89% (active); with KM12 colon (10 µM unless noted) it was 11.9% (inactive) and 11.7% (inactive).
In the case of `CCN(CC)CCNc1cc(-c2cccc(OC(F)(F)F)c2)nc2ccc(N3CCCC3)cc12`, the growth was -70.7% (active) and 34.3% (inactive) and 62.7% (inactive) with BT-549 breast (10 µM unless noted); -4.48% (active) and -55% (active) and -33.6% (active) in the assay on MDA-MB-435 melanoma (10 µM unless noted); 31% (inactive) and 0.803% (active) and 8.35% (active) in the assay on SW-620 colon; 6.94% (active) and -27.3% (active) and -21.5% (active) with MCF7 breast (10 µM unless noted); -88% (active) and -45.7% (active) and 4.4% (active) in the assay on HCT-116 colon (10 µM unless noted); 23.8% (inactive) and -45.2% (active) and -4.48% (active) in the assay on HCC-2998 colon (10 µM unless noted). The growth in the assay on KM12 colon (10 µM unless noted) is 32.3% (inactive) and -1.83% (active) and 9.39% (active).
Consider `O=C1OC(Oc2ccc(Br)cc2)(c2ccccc2)c2ccccc21` (stereo not given), for which the growth is 88.4% (inactive) and 120% (inactive) in the assay with BT-549 breast (10 µM unless noted); 102% (inactive) and 79.5% (inactive) in the assay with MDA-MB-435 melanoma (10 µM unless noted); 78.6% (inactive) and 66.5% (inactive) with SW-620 colon; 89% (inactive) and 101% (inactive) in the assay with MCF7 breast (10 µM unless noted); 65.6% (inactive) and 54.6% (inactive) with HCT-116 colon (10 µM unless noted); 102% (inactive) and 87.3% (inactive) in the assay on HCC-2998 colon (10 µM unless noted). Further, the growth in the assay on KM12 colon (10 µM unless noted) was 87.7% (inactive) and 76.3% (inactive).
As for `O[C@H](c1cc(C(F)(F)F)nc2c(C(F)(F)F)cccc12)[C@@H]1CCCCN1`, the growth in the assay with T-47D breast is 43.6% (inactive) and 64% (inactive); in the assay on BT-549 breast (10 µM unless noted), 65.1% (inactive) and 74.8% (inactive); in the assay on MDA-MB-435 melanoma (10 µM unless noted) it was 64.2% (inactive) and 69% (inactive); with MCF7 breast (10 µM unless noted), 21.3% (inactive) and 13.3% (inactive); in the assay on HCT-116 colon (10 µM unless noted), 44.1% (inactive) and 45.2% (inactive); in the assay on KM12 colon (10 µM unless noted), 50.7% (inactive) and 43.8% (inactive).
As to `O=C(Nc1cccc(Cl)c1)c1cc2ccccc2cc1O`, the growth is 6.65% (active) and 0.941% (active) in the assay on BT-549 breast (10 µM unless noted); 28.8% (inactive) and 13.9% (inactive) in the assay with MDA-MB-435 melanoma (10 µM unless noted); 13.1% (inactive) and 13.9% (inactive) with SW-620 colon; 35.5% (inactive) and 16.9% (inactive) in the assay with MCF7 breast (10 µM unless noted); 18.9% (inactive) and 6.81% (active) in the assay on HCT-116 colon (10 µM unless noted); 27.4% (inactive) in the assay on HCC-2998 colon (10 µM unless noted). Also, in the assay on KM12 colon (10 µM unless noted), the growth was 15.4% (inactive) and 11.8% (inactive).
Regarding `O=C(N/N=C/c1ccccc1)N/N=C/c1ccccc1`, the growth in the assay with T-47D breast is 114% (inactive) and 106% (inactive); with MDA-MB-435 melanoma (10 µM unless noted) it was 104% (inactive) and 98.6% (inactive); in the assay on MCF7 breast (10 µM unless noted), 99.1% (inactive) and 102% (inactive); in the assay with HCT-116 colon (10 µM unless noted), 107% (inactive); in the assay on HCC-2998 colon (10 µM unless noted), 101% (inactive) and 96.3% (inactive); in the assay with KM12 colon (10 µM unless noted) it was 99.8% (inactive) and 102% (inactive).
As for `CC(C)(C)c1cc(NC(=O)Cc2ccc(-c3cnc4cc(-c5cnn(CCN6CCOCC6)c5)ccc4n3)cc2)no1`, the growth in the assay on BT-549 breast (10 µM) is 22% (inactive); in the assay on BT-549 breast (30 µM), 32.9% (inactive); with MDA-MB-435 melanoma (10 µM), 19.1% (inactive); in the assay with MDA-MB-435 melanoma (30 µM) it was 19.6% (inactive); in the assay with MCF7 breast (10 µM) it was 35.4% (inactive); with MCF7 breast (30 µM) it was 33.8% (inactive). The growth in the assay with HCT-116 colon (10 µM) is 14.9% (inactive); with HCT-116 colon (30 µM) it was 24.3% (inactive); in the assay on HCC-2998 colon (10 µM), 40.3% (inactive); in the assay with HCC-2998 colon (30 µM), 39.4% (inactive); in the assay with KM12 colon (10 µM), 8.46% (active); with KM12 colon (30 µM) it was 9.72% (active).
Consider `COc1ccc(CCN(C)CCCC(C#N)(c2ccc(OC)c(OC)c2)C(C)C)cc1OC` (stereo not given), for which the growth is 94.4% (inactive) and 93.3% (inactive) and 94.6% (inactive) in the assay with BT-549 breast (10 µM unless noted); 102% (inactive) and 93.3% (inactive) and 97.9% (inactive) in the assay on MDA-MB-435 melanoma (10 µM unless noted); 92.8% (inactive) and 100% (inactive) and 92.6% (inactive) in the assay with SW-620 colon; 89% (inactive) and 106% (inactive) and 95.3% (inactive) with MCF7 breast (10 µM unless noted); 75% (inactive) and 78.9% (inactive) and 93.4% (inactive) in the assay on HCT-116 colon (10 µM unless noted); 99.7% (inactive) and 111% (inactive) and 97.5% (inactive) in the assay with HCC-2998 colon (10 µM unless noted). Further, in the assay on KM12 colon (10 µM unless noted), the growth was 114% (inactive) and 115% (inactive) and 95.6% (inactive).
Take `COc1ccc2nc(Cl)cc(C)c2c1`: the growth in the assay with T-47D breast is 98.5% (inactive) and 128% (inactive); in the assay with BT-549 breast (10 µM unless noted), 130% (inactive) and 92% (inactive); with MDA-MB-435 melanoma (10 µM unless noted), 93.6% (inactive) and 96.1% (inactive); in the assay on MCF7 breast (10 µM unless noted) it was 92.1% (inactive) and 111% (inactive); in the assay on HCT-116 colon (10 µM unless noted), 107% (inactive) and 89.6% (inactive); with HCC-2998 colon (10 µM unless noted) it was 108% (inactive) and 96.1% (inactive). Besides, in the assay on KM12 colon (10 µM unless noted), the growth was 99.3% (inactive) and 124% (inactive).
